BJeLR lethal = kills HRASV12-expressing BJeLR cells | BJeLR (HRASV12) viability, CellTiter-Glo ATP luminescence, 48 h | inhibition, % (concentration not given with the values) | 300,000 compounds, 0.17% hits | AID 1554; in the data active = inhibition above about 50%; inconclusive = no clear call, values can overlap the other calls
RN4220 kill = kills Staphylococcus aureus RN4220. S. aureus RN4220 growth, OD600, 16 h. inhibition, % (concentration not given with the values). 330,000 compounds, 0.33% hits. AID 1259311; in the data active = inhibition above about 85%;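 note: plate controls were untreated cells for no effect and reference antibiotic for full effect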
Y pestis TopoI = inhibitors of Yersinia pestis topoisomerase I; Y. pestis Topo-I cleavage product accumulation, plate reader; activity, % at 10 µM; 360,000 compounds, 0.064% hits; AID 504884; in the data active = activity above about 50%, passing the limit was not always enough; inconclusive = no clear call, values can overlap the other calls
ugtP null kill = growth inhibition of S. aureus ugtP deletion strain. growth inhibition, % (test concentration not listed). 330,000 compounds, 0.54% hits. S. aureus RN4220 ugtP deletion, OD600 growth, 16 h; in the data active = growth inhibition above about 68%;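 note: plate controls were untreated wells for no effect and antibiotic for full effect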
PrP 5UTR inh = inhibition of PrP 5' UTR reporter expression | cell-based PrP 5' UTR mRNA reporter, plate reader | inhibition, % (no concentration beside the values) | 340,000 compounds, 0.35% hits | AID 488862; in the data active = inhibition above about 52%; note: 0 = median of the neutral control wells
PfHsp40 yeast = restores yeast growth despite PfHsp40 toxicity; 340,000 compounds, 0.68% hits; AID 504582; growth rescue, % at 12.5 µM; S. cerevisiae expressing PfHsp40, growth rescue, ATP luminescence; in the data active = growth rescue above about 28%, passing the limit was not always enough; inconclusive = no clear call, values can overlap the other calls;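 note: yeast W303a lacking pdr1 and pdr3 grown in galactose medium; growth measured after three days at 30 °C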
Active calls of the source: *; ? = inconclusive; nt = no result given. In the library only some 1.4% were active in any assay of this set; here they are far more common.

SMILES	BJeLR lethal	RN4220 kill	Y pestis TopoI	ugtP null kill	PrP 5UTR inh	PfHsp40 yeast
CC(OC(=O)c1oc2ccccc2c1CSC1CCCCC1)C(=O)NC(N)=O (stereo not drawn)	-2	-6	11	99*	-17	-1
CCOC(=O)c1cc(OC(=O)c2cccc([N+](=O)[O-])c2)n(-c2ccccc2)n1	4	0	39	6	-4	22
Cc1ccc([N+](=O)[O-])cc1N(CC(=O)Nc1ccc(S(=O)(=O)Nc2cccc(C(F)(F)F)c2)cc1)S(C)(=O)=O	-5	88*	-3	78	-7	1
CC=CC=CC(=O)Nc1cccc(C2=NOC3(C2)CC(C(N)=O)N(C(=O)C2CCC(=O)N2)C3)c1 (stereo not drawn)	nt	10	nt	-9	nt	nt
Cn1cncc1C#Cc1ccc2cc(CCCO)oc(=O)c2c1	nt	9	-5	5	-23	-2
Cc1ccc(Nc2ccc(N)cc2S(=O)(=O)O)cc1	-1	5	-2	13	-36	8
Cc1ccc2[nH]c(=O)c(C3C(C#N)=C(N)Oc4c3ccc3cccnc43)cc2c1 (stereo not drawn)	-1	8	-2	-14	-15	84*
O=C(N/N=C/c1ccc[nH]1)c1ccccc1O	-3	nt	4	nt	-21	76*
CCCCCOc1ccc(OC(=O)c2ccncc2)cc1	0	4	20	5	-29	74*
COc1ccc2nc(NC(=O)c3ccc([N+](=O)[O-])o3)sc2c1	-1	48	-17	100*	-8	-1
Cc1ccc(N2C(=O)c3cccc4c([N+](=O)[O-])ccc(c34)C2=O)c2cccnc12	52*	6	13	5	37	3
CCOc1ccc(/C=C2\SC(=S)N(CCCC(=O)NCCCN3CCOCC3)C2=O)cc1	-14	1	20	1	81*	-2
COC(=O)C1=C(c2ccc(C(C)=O)cc2)CC2CCC1N2C(=O)NCCOc1ccccc1Cl (stereo not drawn)	nt	-1	nt	-8	nt	nt
CCCNC(=S)Nc1cccc(C(F)(F)F)c1	2	0	-4	2	-9	-3
O=C(Nc1ccc(Cl)c(C(F)(F)F)c1)C1CC=CC2CCN(Cc3ccc(Cl)c(Cl)c3)C(=O)C21 (stereo not drawn)	nt	-10	nt	-3	nt	nt
O=C(O)c1ccc(N/N=C/c2cccc(C(F)(F)F)c2)cc1	4	nt	-2	nt	-72	64*
CCCC1CC(C(=O)NC(C(C)O)C2OC(SC)C(O)C(O)C2O)N(C)C1 (stereo not drawn)	nt	100*	nt	99*	nt	nt
CCOC(=O)C1C2COc3cc(OC)ccc3C2N2C(=O)N(c3cccc(C)c3)C(=O)[C@]12C (stereo partly drawn)	nt	2	nt	-1	nt	nt
O=C(CNC(=O)c1[nH]cnc1C(=O)NC(Cc1ccccc1)C(=O)OCc1ccccc1)OCc1ccccc1 (stereo not drawn)	nt	5	nt	12	nt	nt
O=C(C=CNNC(=O)c1cccc(Br)c1)c1ccccc1	nt	2	nt	-7	nt	nt
COc1ccc(CN2CCC3C=CCc4cccc(c43)C2)cc1 (stereo not drawn)	nt	-3	nt	-3	nt	nt
Cc1cccc(NC(=O)NNC(=O)c2cc3ccccc3cc2O)c1C	-11	nt	3	nt	-26	-1
O=C1C(=O)c2ccc(-c3ccccc3)cc2-c2ccccc21	110*	28	4	60	-36	1
CCOC1OC(C(=O)NCc2ccccc2)=CC(c2csc3ccccc23)C1CCCO (stereo not drawn)	nt	6	nt	-8	nt	nt
CCC(C)(C)c1ccc(OCCCC[n+]2ccc(C)cc2)c(C(C)(C)CC)c1	24	100*	nt	100*	nt	nt
SMILES	BJeLR lethal	RN4220 kill	Y pestis TopoI	ugtP null kill	PrP 5UTR inh	PfHsp40 yeast
CCCCCCCCCCCCCCCC[n+]1ccc(C(N)=O)cc1	nt	100*	11	100*	-12	?
Cc1ccc(NC2=C/C(=N\S(=O)(=O)c3cccs3)c3ccccc3C2=O)c(C)c1	41	11	-3	-5	-41	-2
O=C(NC(=S)NC1CCCCCC1)c1cncc(Br)c1	0	0	10	34	-30	33*
COc1ccc2c(c1)C1C(CO2)C(c2ccccc2)[C@]2(C)C(=O)NCC(=O)N12 (stereo partly drawn)	nt	9	nt	8	nt	nt
Oc1ccccc1-c1cc(-c2ccc3c(c2)OCCO3)n[nH]1	12	29	-21	19	-32	476*
CC[C@@]1(O)C(=O)OCc2c1cc1n(c2=O)Cc2cc3ccccc3nc2-1	91*	nt	nt	nt	nt	nt
COc1cccc(OC)c1C(=O)NC(C)C12CC3CC(CC(C3)C1)C2 (stereo not drawn)	1	15	8	70	-14	84*
Oc1nc(Nc2cccc(Cl)c2)sc1/C=C1\C=Nc2ccccc21	-8	100*	5	100*	-35	1
CCN1C(=O)C2C(c3ccc(C)cc3)N3C(=O)N(c4ccc(OC)cc4)C(=O)[C@@]3(CC)C2C1=O (stereo partly drawn)	nt	2	nt	-1	nt	nt
CC1(C)C2CCC1(C)C(OCC[N+](C)(C)CC(=O)OC1CCCCC1)C2 (stereo not drawn)	4	77	4	100*	-8	0
N#CC1=C(N)Oc2c(ccc3cccnc23)C1c1ccccc1 (stereo not drawn)	16	8	2	0	19	0
CC[C@@H](C)[C@@H]1CN([C@@H](CN2CCC[C@H]2CN2C(N)=NC[C@H]2CC(C)C)C(C)C)C(=N)N1CCc1ccc(Cl)c(Cl)c1	nt	100*	-4	100*	-17	2
O=C(Nc1ccccc1)C(Cl)C(=O)c1ccccc1 (stereo not drawn)	-16	64	2	92*	-41	4
Cc1ccc(CCNC(=O)c2nnn(-c3cc(C)cc(C)c3)c2N)cc1	-2	1	-4	0	7	48*
O=c1c2c(O)cc(O)cc2oc2c(O)ccc(OC3OC(CO)C(O)C(O)C3O)c12 (stereo not drawn)	nt	9	nt	-11	nt	nt
CCCCCCCN1N=C(C)C(C(=O)c2ccccc2)C1=O (stereo not drawn)	0	42	2	22	-9	381*
O=[N+]([O-])c1cc(Cl)c(O)c2ncccc12	6	99*	4	98*	-17	24
COC(=O)C1=C(c2ccc(F)cc2OCc2ccccc2)CC2CCC1N2C(=O)N1CCC(O)CC1 (stereo not drawn)	nt	9	nt	0	nt	nt
COc1ccc(OCC(=O)NNC(=S)NC(=O)C2CCCCC2)cc1	-4	nt	7	nt	0	346*
O=C(NN=Cc1ccc([N+](=O)[O-])o1)c1cn(-c2ccccc2)nc1-c1ccc(F)cc1	nt	71	nt	98*	nt	nt
CCOC(=O)c1nn(-c2ccc(F)cc2)c2c1CCC2=Cc1ccccc1	nt	8	nt	-16	nt	nt
CN(C)c1ccc(C=Cc2cc[n+](C)c3ccccc23)cc1	nt	95*	nt	93*	nt	nt
NC(=NOC(=O)C=Cc1ccccc1)c1ccccn1	nt	-2	nt	-12	nt	nt
O=C(COC(=O)c1ccc([N+](=O)[O-])o1)NCCCc1ccccc1	nt	9	-3	8	-3	45*
COCCN1C(=O)NC(c2ccco2)C(C(C)=O)=C1C (stereo not drawn)	nt	0	nt	-11	nt	nt

Compound activity deposited in PubChem BioAssay by several laboratories.
